We go through 34 compounds from PubChem BioAssay (NCATS).

Where “and” joins values, the source holds several entries; their conditions need not be identical. Equal entries are not always repeated. Inconclusive results are not listed. Some structures have more than one record in an assay (separate samples or runs), and their calls can disagree. Calls of active or inactive are those of the source. Calls follow the shape of the dose curve; as a rule, active = well fitted curve in the direction sought with a large enough effect; inconclusive = small, poorly fitted or top-dose-only effect, or another doubt; inactive = no such curve, though single readings can be large; an effect the other way counts as inactive or inconclusive.
% is scaled to controls: 0 for no effect and ±100 for the full control effect.

The first experiment relates to WaGa. The experiment in a line: qHTS assay to identify novel small-molecules to repurpose for Merkel cell carcinoma treatment (AID 1296009). Also: nearly all actives have a fitted effect of over 60% in size. Also: potency is read from the fitted curve at half-maximal effect. The conditions noted are these: MCC and control cell lines, CellTiter-Glo viability, 72 h; series mostly up to 46 µM; activity change, negative = cytotoxicity: at the top concentration. The essentials:
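Luminescence from CellTiter-Glo, read 10 min after addition at room temperature, reported viability following a 72 hr, 37 degree celsius treatment with NPC or MIPE compounds in titration; values normalized to plate controls.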
A general note: Quantitative high-throughput screening tests each substance at several concentrations.
Consider `CN(C)C(=N)N=C(N)N`, for which the Potency entry is “inactive”.
Still for that read-out and setting: to `CC12CC3CC(C)(C1)CC(N)(C3)C2` belongs 3.72 µM (active) and inactive; to `Clc1ccc2c(c1)C(N1CCNCC1)=Nc1ccccc1O2`, “inactive”.
Same read-out and setting: to `CCOC(=O)Nc1ccc(NCc2ccc(F)cc2)nc1N` belongs 21.1 µM (active) and inactive; to `NCCCCCC(=O)O`, “inactive”.
On to `O=C(c1ccc(OCCN2CCCCC2)cc1)c1c(-c2ccc(O)cc2)sc2cc(O)ccc12`, for which the “activity change, negative = cytotoxicity” value was -7% (inactive).
Same read-out and setting: to `C[C@H]1c2cccc(O)c2C(O)=C2C(=O)[C@]3(O)C(O)=C(C(N)=O)C(=O)[C@@H](N(C)C)[C@@H]3[C@@H](O)[C@@H]21` belongs -8.06% (inactive).
In the case of `Cn1c(=O)c2c(ncn2C)n(C)c1=O`, the Potency entry is “inactive”.
For the compound `CN1C2CCC1CC(OC(=O)C(CO)c1ccccc1)C2` (stereo not drawn), the “activity change, negative = cytotoxicity” value was -3.62% (inactive).
Consider `CS(=O)(=O)Nc1ccc([N+](=O)[O-])cc1Oc1ccccc1`, for which the “activity change, negative = cytotoxicity” value is 4.12% (inactive).
Same read-out and setting: to `Cn1cnc2c1c(=O)[nH]c(=O)n2C` belongs 0.909% (inactive).
Take `O=c1c(O)c(-c2ccc(O)c(O)c2)oc2cc(O)cc(O)c12`: the “activity change, negative = cytotoxicity” value is -24.9% (inactive).
Regarding `CN(C)c1nc(N(C)C)nc(N(C)C)n1`, the Potency entry was “inactive”.
`CC(C(=O)O)c1cccc(C(=O)c2ccccc2)c1` (stereo not drawn): the Potency result was “inactive”.
On the same count and under the same terms, to `CCCNCC(O)COc1ccccc1C(=O)CCc1ccccc1` (stereo not drawn) belongs “inactive”.
Turning to `Clc1ccc(C(c2ccccc2Cl)C(Cl)Cl)cc1` (stereo not drawn), the “activity change, negative = cytotoxicity” value is -11.1% (inactive).
For the compound `Nc1ccn([C@H]2CC[C@@H](CO)O2)c(=O)n1`, the Potency entry is “inactive”.
In the case of `NS(=O)(=O)c1cc2c(cc1Cl)NCNS2(=O)=O`, the Potency entry was “inactive”.
Consider `Nc1nc2c(ncn2COC(CO)CO)c(=O)[nH]1`, for which the “activity change, negative = cytotoxicity” value is 11.4% (inactive).
As for `NC(=O)NO`, the “activity change, negative = cytotoxicity” value was 18.3% (inactive).
Consider `CC(C)NCC(O)COc1ccc(CCOCC2CC2)cc1` (stereo not drawn), for which the Potency result is “inactive”.
On the same count and under the same terms, to `COc1ccc(CCN(C)CCCC(C#N)(c2ccc(OC)c(OC)c2)C(C)C)cc1OC` (stereo not drawn) belongs “inactive”; to `C[C@@H]1CC(=O)NN=C1c1ccc(NN=C(C#N)C#N)cc1`, 23.7 µM (active) and inactive; to `CS(=O)(=O)CCNCc1ccc(-c2ccc3ncnc(Nc4ccc(OCc5cccc(F)c5)c(Cl)c4)c3c2)o1`, “inactive and 16.8 µM (active)”.
Take `COc1nc(C)nc(Cl)c1NC1=NCCN1`: the Potency result is “inactive”.
Still for that read-out and setting: to `Cc1ccc(-c2cc(C(F)(F)F)nn2-c2ccc(S(N)(=O)=O)cc2)cc1` belongs “inactive”.
On the same count and under the same terms, to `O=C1N(c2ccccc2)c2ccccc2C1(Cc1ccncc1)Cc1ccncc1` belongs “inactive”.
The same measure, in the same setting: to `CN1C(C(=O)Nc2ccccn2)=C(O)c2ccccc2S1(=O)=O` belongs “inactive and 16.6 µM (active)”.
Take `Cc1cnc(C(=O)NCCc2ccc(S(=O)(=O)NC(=O)NC3CCCCC3)cc2)cn1`: the Potency entry is “inactive”.
With `CCc1cccc2c3c([nH]c12)C(CC)(CC(=O)O)OCC3` (stereo not drawn), the Potency result is “inactive”.
As for `Cc1cn([C@H]2C=C[C@@H](CO)O2)c(=O)[nH]c1=O`, the Potency result was “inactive”.
`CC(C)(C)C(=O)Oc1ccc(S(=O)(=O)Nc2ccccc2C(=O)NCC(=O)O)cc1`: the Potency result was “inactive”.

In another experiment the test system is C33A. Put plainly: Primary qHTS to identify gynecologic anti-cancer compounds using libraries of approved drugs and bioactive compounds (AID 1345084). Also: nearly all actives have a fitted effect of over 55% in size. Conditions: Gynecologic cancer cell panel viability, ATPlite luminescence, 48 h; series mostly up to 57.5 µM; activity change, negative = cytotoxicity: at the top concentration. The gist of the method: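 Cytotoxicity screen measuring ATP content by luciferase luminescence. Each compound is applied at five concentrations for 48 h at 37 C with 5% CO2.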
As for `CN(C)C(=N)N=C(N)N`, the “activity change, negative = cytotoxicity” value was 0.418% (inactive).
In the case of `CC12CC3CC(C)(C1)CC(N)(C3)C2`, the “activity change, negative = cytotoxicity” value is -3.83% (inactive).
Turning to `Clc1ccc2c(c1)C(N1CCNCC1)=Nc1ccccc1O2`, the Potency entry is “inactive”.
For the compound `NCCCCCC(=O)O`, the “activity change, negative = cytotoxicity” value is 12.2% (inactive).
The same measure, in the same setting: to `O=C(c1ccc(OCCN2CCCCC2)cc1)c1c(-c2ccc(O)cc2)sc2cc(O)ccc12` belongs -7.64% (inactive).
Same read-out and setting: to `C[C@H]1c2cccc(O)c2C(O)=C2C(=O)[C@]3(O)C(O)=C(C(N)=O)C(=O)[C@@H](N(C)C)[C@@H]3[C@@H](O)[C@@H]21` belongs 15.1% (inactive).
As for `Cn1c(=O)c2c(ncn2C)n(C)c1=O`, the “activity change, negative = cytotoxicity” value is 9.76% (inactive).
On to `CS(=O)(=O)Nc1ccc([N+](=O)[O-])cc1Oc1ccccc1`, for which the “activity change, negative = cytotoxicity” value is 2.14% (inactive).
The same measure, in the same setting: to `Cn1cnc2c1c(=O)[nH]c(=O)n2C` belongs 9.2% (inactive).
For `CC(C)C(=O)Nc1ccc([N+](=O)[O-])c(C(F)(F)F)c1`, the “activity change, negative = cytotoxicity” value is -17.8% (inactive).
Still for that read-out and setting: to `O=c1c(O)c(-c2ccc(O)c(O)c2)oc2cc(O)cc(O)c12` belongs -19.2% (inactive).
On the same count and under the same terms, to `CN(C)c1nc(N(C)C)nc(N(C)C)n1` belongs 0.997% (inactive).
The same measure, in the same setting: to `CCCNCC(O)COc1ccccc1C(=O)CCc1ccccc1` (stereo not drawn) belongs -2.88% (inactive); to `Clc1ccc(C(c2ccccc2Cl)C(Cl)Cl)cc1` (stereo not drawn), -2.22% (inactive).
With `Nc1ccn([C@H]2CC[C@@H](CO)O2)c(=O)n1`, the “activity change, negative = cytotoxicity” value is -5.24% (inactive).
On the same count and under the same terms, to `NS(=O)(=O)c1cc2c(cc1Cl)NCNS2(=O)=O` belongs 4.98% (inactive); to `Nc1nc2c(ncn2COC(CO)CO)c(=O)[nH]1`, 1.43% (inactive); to `NC(=O)NO`, 2.58% (inactive).
As to `CC(C)NCC(O)COc1ccc(CCOCC2CC2)cc1` (stereo not drawn), the “activity change, negative = cytotoxicity” value was -22% (inactive).
`COc1ccc(CCN(C)CCCC(C#N)(c2ccc(OC)c(OC)c2)C(C)C)cc1OC` (stereo not drawn): the “activity change, negative = cytotoxicity” value was -0.417% (inactive).
Regarding `C[C@@H]1CC(=O)NN=C1c1ccc(NN=C(C#N)C#N)cc1`, the Potency result is “inactive”.
As to `CS(=O)(=O)CCNCc1ccc(-c2ccc3ncnc(Nc4ccc(OCc5cccc(F)c5)c(Cl)c4)c3c2)o1`, the Potency result is “inactive”.
For the compound `COc1nc(C)nc(Cl)c1NC1=NCCN1`, the “activity change, negative = cytotoxicity” value was 0.0314% (inactive).
On to `Cc1ccc(-c2cc(C(F)(F)F)nn2-c2ccc(S(N)(=O)=O)cc2)cc1`, for which the Potency result was “inactive”.
Consider `O=C1N(c2ccccc2)c2ccccc2C1(Cc1ccncc1)Cc1ccncc1`, for which the “activity change, negative = cytotoxicity” value is -1.96% (inactive).
Same read-out and setting: to `CN1C(C(=O)Nc2ccccn2)=C(O)c2ccccc2S1(=O)=O` belongs 10.8% (inactive).
Same read-out and setting: to `Cc1cnc(C(=O)NCCc2ccc(S(=O)(=O)NC(=O)NC3CCCCC3)cc2)cn1` belongs 0.351% (inactive); to `CCc1cccc2c3c([nH]c12)C(CC)(CC(=O)O)OCC3` (stereo not drawn), 0.605% (inactive).
In the case of `O=C1Cc2cc(CCN3CCN(c4nsc5ccccc45)CC3)c(Cl)cc2N1`, the Potency result is “inactive”.
With `Cc1cn([C@H]2C=C[C@@H](CO)O2)c(=O)[nH]c1=O`, the “activity change, negative = cytotoxicity” value was 26.4% (inactive).
Still for that read-out and setting: to `CC(C)(C)C(=O)Oc1ccc(S(=O)(=O)Nc2ccccc2C(=O)NCC(=O)O)cc1` belongs 16.5% (inactive).
